From PubChem BioAssay AID463173 (ICCB-Longwood Screening Facility, Harvard Medical School, 2010) come the findings set out here.

Molecules are shown by their SMILES. About 4,300 (8.3%) of roughly 52,000 compounds were called active. The list comes from a sample in which actives are over-represented; it also holds similar structures and randomly drawn compounds. A number with no mark means an inactive call. Rule as the data show it: active = survival mostly below about 52% (no sharp cut-off); inactive = mostly above about 56%.

This assay concerns DeltatarO mutant. Briefly: growth inhibition of S. aureus wild type versus tarO mutant, primary screen, teichoic acid synthesis inhibitors, RN4220, OD600 (AID 463173). As to conditions: OD600, 18 h, stronger effect = lower value, screened at 18.75 µg/mL (by protocol).
As to `COc1ccccc1OCCCn1c(C2CC(=O)N(c3ccc(F)cc3)C2)nc2ccccc21` (stereo not drawn), the survival was 76%.
Next, `CC(C)c1ccc(C2=CC(c3cccc(Cl)c3)n3c(nc4ccccc43)N2)cc1` (stereo not drawn): 76%; `COc1ccc(N(C(=O)c2ccco2)C(C(=O)NC2CCCC2)c2cc(OC)c(OC)c(OC)c2)cc1` (stereo not drawn): 84%.
Turning to `CCc1ccccc1NC(=O)c1cc2nc(-c3ccc(Br)cc3)cc(C(F)(F)F)n2n1`, the survival was 84%.
As for `O=C(Cn1c(C(=O)NCc2ccco2)cc2sccc21)c1ccccc1`, the survival is 92%.
Next, `CCCN(C(=O)c1cn(CC(C)C)c(=O)c2cc(OC)c(OC)cc12)c1cccc(C)c1`: 152%; `O=S(=O)(Nc1cccc(-c2ccc(N3CCCCCC3)nn2)c1)c1ccc(F)cc1`: 79%.
Next, `S=c1[nH]nc(CCCOc2ccc(Cl)cc2Cl)o1`: 54%.
The value for `CC1CCN(c2nc3c(S(=O)(=O)c4ccccc4)nnn3c3ccc(Cl)cc23)CC1` was 69%.
In the case of `Cc1ccc(-c2cc3c(N4CCN(c5cc(C)ccc5C)CC4)nccn3n2)cc1`, the survival was 68%.
In the case of `COc1ccccc1CNC(=O)c1ccc2c(c1)N(Cc1cccc(C)c1)C(=O)c1ccccc1S2(=O)=O`, the survival is 87%.
With `Cc1cccc(NS(=O)(=O)c2ccc3nc(-c4ccccc4)[nH]c3c2)c1C`, the survival is 109%.
As to `Clc1ccc(CSc2nc3ncccc3[nH]2)cc1`, the survival is 71%.
In the case of `Cc1c(NC(=O)c2cc(=O)c3cc(Cl)ccc3o2)c(=O)n(-c2ccccc2)n1C`, the survival is 43% (active).
Next, `COc1ccc(OC)c(NC(=O)c2c(C)oc3ncnc(N4CCOCC4)c23)c1`: 134%; `Cc1c(C)n(Cc2ccc(F)cc2)c2ccc(C(=O)N3CCN(c4ccc(Cl)cc4)CC3)cc12`: 83%.
The value for `Cc1cccc(Cn2c(SCc3ccc(C(=O)NCc4ccccc4)cc3)nc3cccnc32)c1` was 46% (active).
With `CCOC(=O)c1ccccc1NC(=O)CSc1nc2ccncc2[nH]1`, the survival is 85%.
With `CCCCN(C)CCNC(=O)c1ccc2c(=O)n(CCc3ccccc3)c(=O)[nH]c2c1`, the survival was 77%.
The value for `Cn1cnc(S(=O)(=O)N2CCC(C(=O)N3CCN(c4ccccc4F)CC3)CC2)c1` was 75%.
Turning to `Cc1cc(C)cc(NC(=O)C2CCCN(S(=O)(=O)c3cccc4nsnc34)C2)c1` (stereo not drawn), the survival was 105%.
The value for `O=C(NCc1cccc(Br)c1)C1CCN(C(=O)c2sccc2-n2cccc2)CC1` was 66%.
Regarding `O=C(c1ccco1)N1CCN(c2ncnc3sc4c(c23)CCC4)CC1`, the survival is 36% (active).
On to `CCOC(=O)c1ccc(NC(=O)c2c(NCc3cccs3)sc3c2CCCCC3)cc1`, for which the survival was 104%.
`COC(=O)CSc1nc2c(cc1C#N)CCCC2`: the survival is 106%.
Next, `CCOc1cc(-c2ccc(OC(=O)c3ccccc3)c(OC)c2)cc(=O)c2c(C)oc(C)c12`: 89%; `CCOC(=O)C1CCCN(C(=O)Cn2ncc3c4ccccc4n(C)c3c2=O)C1` (stereo not drawn): 121%; `Cc1ccc(NC(=O)COc2ccc3oc4c(c3c2)CCCC4)c(C)c1`: 88%.
The value for `Cc1ccc(CCNC(=O)c2c(C)nn(-c3ccc(F)cc3)c2-n2cccc2)cc1` was 67%; that for `O=C(CCSCc1ccccc1Cl)NCc1ccc(F)cc1Cl` was 8% (active).
The value for `COC(=O)c1ccc(NS(=O)(=O)c2ccc3[nH]c4c(c3c2)CCCCC4)cc1` was 91%; that for `O=C(CN1C(=O)C2(SCC(=O)N2c2cccc(Cl)c2)c2ccccc21)NC1CCCCC1` (stereo not drawn) was 86%; that for `CCc1nn2c(=O)c(S(=O)(=O)Nc3cccc(F)c3)c(C)nc2s1` was 70%.
As for `Cc1c(C(=O)N2CCCCCC2)c(S(=O)(=O)NCc2ccccc2)c(C)n1C`, the survival was 77%.
Next, `Cc1ccc(C)c(NC(=O)CSc2nc(-c3ccccc3Cl)nc3c2Cc2c(CO)cnc(C)c2O3)c1`: 118%; `Nc1nonc1-c1nc2ccccc2n1CC(=O)Nc1cccc(C(F)(F)F)c1`: 95%; `CCOc1ccc(-c2ccc(NS(=O)(=O)c3cc(C)ccc3OC)cc2)nn1`: 86%.
Turning to `COc1ccc(-c2cc3ccc(O)c(CN4CCC(C)CC4)c3oc2=O)cc1`, the survival was 71%.
The value for `CCc1ccc(CN(Cc2ccco2)C(=O)COc2ccc(Cl)cc2C)cc1` was 55%; that for `Cc1ccc(Cl)cc1N1CCN(CCCNC(=O)c2ccc3nc(N4CCCCC4)sc3c2)CC1` was 77%.
The value for `O=C1CCN(C(=O)/C=C/c2ccccc2)c2ccccc21` was 88%.
The value for `Cc1ccc(Cl)cc1NC(=O)Cn1nnc2sc3c(c2c1=O)CCC(C(C)(C)C)C3` (stereo not drawn) was 58%.
On to `FC(F)(F)COc1nc(OCC(F)(F)F)nc(N(c2ccccc2)c2ccccc2)n1`, for which the survival was 71%.
In the case of `Cc1nnnn1CCC(=O)NC(C)c1ccccc1` (stereo not drawn), the survival is 84%.
Turning to `Cc1ccccc1-c1nnc(C2CCN(S(=O)(=O)c3ccc(Cl)cc3)CC2)o1`, the survival was 89%.
For the compound `COc1ccc(CC(=O)Nc2nc3c(s2)CC(C(C)(C)C)CC3)cc1` (stereo not drawn), the survival is 29% (active).
Next, `Cc1ccc(C)c(N2CCN(CCCNC(=O)Cn3ncc4c([nH]c5ccccc54)c3=O)CC2)c1`: 94%.
Next, `CCOc1ccc(-n2c(=O)c3c4c(sc3n(CC(=O)NC(C)CC)c2=O)CCC4)cc1` (stereo not drawn): 142%; `COc1cc(NC(=O)N2CCSc3ccccc32)cc(OC)c1OC`: 52% (active); `COc1cccc(CNC(=O)COc2cc(=O)n(C)c3ccccc23)c1`: 72%.
In the case of `CCCOc1ccc(CN2C(=O)C(=O)c3cccc(C)c32)cc1`, the survival is 39% (active).
Next, `CCCCOC(=O)/C(C#N)=C/c1ccc(-c2cccc(C(F)(F)F)c2)o1`: 46% (active); `Cc1ccc(NC(=O)Nc2nnc(N(C)C3CCCCC3)s2)c(Cl)c1`: 104%; `COc1cccc(OCCCCn2c(-c3ccc(Cl)cc3)nc3ccccc3c2=O)c1`: 62%.
Next, `CCOc1cc(C(=O)Nc2ccc3oc(-c4ccc(F)cc4Cl)nc3c2)cc(OCC)c1OCC`: 64%; `Clc1ccc(CCNC(c2cccc(Cl)c2)c2nnc(-c3ccccc3)o2)cc1` (stereo not drawn): 11% (active); `COc1cc(NC(=O)c2nc3cc(C)c(C)cc3n(C)c2=O)cc(OC)c1OC`: 94%.
The value for `COc1ccccc1N1CCN(CC(O)COc2ccc(C)cc2C(C)(C)C)CC1` (stereo not drawn) was 1% (active).
`CCS(=O)(=O)N1CCc2cc(C(=O)Nc3cc(C(F)(F)F)ccc3Cl)ccc21`: the survival is 48%.
In the case of `O=C(Nc1c(C(=O)N2CCN(c3ccccc3F)CC2)oc2ccccc12)c1ccccc1F`, the survival is 75%.
In the case of `COc1ccc(CCNC(=O)CCCn2c(=O)c3cccn3c3ccc(F)cc32)cc1OC`, the survival was 43% (active).
For `CCC1CN(C(=O)N2CCC(C(=O)Nc3cc(C)ccc3C)CC2)c2ccccc2O1` (stereo not drawn), the survival is 98%.
Next, `O=C(CCc1nc2cccnc2n1Cc1ccccc1)NCc1cccc(Cl)c1`: 51% (active); `CCOC(=O)C(CC)Sc1ncnc2sc3c(c12)CCCC3` (stereo not drawn): -7% (active); `CCC(=O)C1C(=O)CC(C)(C)CC1=O`: 103%.
With `CCc1ccc(NC(=O)CCn2nc(C)c(S(=O)(=O)N3CCCCC3)c2C)cc1`, the survival was 128%.
Next, `CCOc1ccccc1CNC(=O)c1ccc2nc(Cc3ccc(OC)cc3)oc2c1`: 73%.
In the case of `COc1ccc(Nc2nc(-c3ccccc3F)nc3ccccc23)cc1OC`, the survival was 99%.
`COc1ccccc1CNC(=O)C1CCCN(C(=O)c2cnn(-c3ccc(F)cc3)c2-n2cccc2)C1` (stereo not drawn): the survival is 76%.
As to `COc1cc(Cl)c(NC(=O)c2cc(S(=O)(=O)N3CCCCC3)c[nH]2)c(OC)c1`, the survival is 119%.
Next, `CCCS(=O)(=O)N1CCCC(C(=O)NCCOC)C1` (stereo not drawn): 55%.
Regarding `CCOc1ccc(NC(=O)C2CCCN(S(=O)(=O)c3c(C)noc3/C=C/N(C)C)C2)cc1` (stereo not drawn), the survival was 94%.
The value for `COc1ccc(NC(=O)c2sc3nc4c(cc3c2N)CN(Cc2ccccc2)CC4)c(OC)c1` was 47% (active); that for `CCc1ccc(NC(=O)C2CCCN2S(=O)(=O)c2ccc3nc(-c4ccccc4)[nH]c3c2)cc1` (stereo not drawn) was 82%; that for `CC1CCCN(Cc2c(O)ccc3c(=O)c(-c4ccc(Cl)cc4)c(C(F)(F)F)oc23)C1` (stereo not drawn) was 46% (active).
In the case of `CCC(=O)Nc1ccc2nc(SCc3ccc(C)cc3)sc2c1`, the survival was 84%.
Consider `CCOc1ccc(-c2cc(C(=O)NCc3ccc(OCC)c(OC)c3)[nH]n2)cc1`, for which the survival is 85%.
The value for `COc1ccc2c(c1)c1c(c(=O)n(CCc3ccccc3)c(=O)n1Cc1ccc(F)cc1)n2C` was 6% (active); that for `CCOC(=O)c1oc2ccc(S(=O)(=O)n3nc(-c4cc(OC)cc(OC)c4)cc3N)cc2c1C` was 111%; that for `CSc1ncc(C(=O)NCc2cccc(F)c2)c(-c2ccccc2)n1` was 70%.
For the compound `O=C(COC(=O)c1ccco1)Nc1cccc2ccccc12`, the survival is 97%.
The value for `CCCC(=O)Nc1cc(C)c(O)c(-c2nc3ncccc3o2)c1` was 91%; that for `CCOc1ccc(CCNC(=O)c2ccc(CS(=O)Cc3cccc(Cl)c3)o2)cc1` (stereo not drawn) was 50%.
The value for `CCc1cccc(NC(c2ccccc2)c2nnc(-c3ccccc3F)o2)c1` (stereo not drawn) was 11% (active); that for `CCn1c(SCc2ccccc2F)nc(=O)c2c(C(=O)OC)cc(C3CC3)nc21` was 52% (active); that for `CCn1c(CN2CCCCC2)nc2cc(NC(=O)c3ccc([N+](=O)[O-])cc3)ccc21` was 90%.
Next, `COc1ccc(CNC(=O)CN(c2ccc(C)cc2)S(=O)(=O)c2c(C)n[nH]c2C)cc1`: 85%; `CCn1c(=O)cc(OCC(=O)N(C)c2cc(Cl)ccc2C)c2ccccc21`: 55% (active).
